Measurements reported in PubChem BioAssay AID777 (Sanford-Burnham Center for Chemical Genomics, 2007).
About 19,000 (20%) of roughly 96,000 compounds were called active.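 How the source made its calls: active means blocking of liver enzyme CYP2C9 beyond about 50% at 5 µM (limit read from the data); inactive means the rest.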 A selection follows.

These compounds were tested against Cytochrome P450 2C9 (Homo sapiens) (UniProt P11712) (assay: blockers of cytochrome P450 2C9 activity – biochemical, luminescence, ADME assay, primary screen (AID 777)). Details: CYP2C9 Supersomes, luciferin-H conversion, at 5 µM, hits give high values.
Cytochrome P450 2C9 (Homo sapiens), sequence (P11712 whole entry, looked up): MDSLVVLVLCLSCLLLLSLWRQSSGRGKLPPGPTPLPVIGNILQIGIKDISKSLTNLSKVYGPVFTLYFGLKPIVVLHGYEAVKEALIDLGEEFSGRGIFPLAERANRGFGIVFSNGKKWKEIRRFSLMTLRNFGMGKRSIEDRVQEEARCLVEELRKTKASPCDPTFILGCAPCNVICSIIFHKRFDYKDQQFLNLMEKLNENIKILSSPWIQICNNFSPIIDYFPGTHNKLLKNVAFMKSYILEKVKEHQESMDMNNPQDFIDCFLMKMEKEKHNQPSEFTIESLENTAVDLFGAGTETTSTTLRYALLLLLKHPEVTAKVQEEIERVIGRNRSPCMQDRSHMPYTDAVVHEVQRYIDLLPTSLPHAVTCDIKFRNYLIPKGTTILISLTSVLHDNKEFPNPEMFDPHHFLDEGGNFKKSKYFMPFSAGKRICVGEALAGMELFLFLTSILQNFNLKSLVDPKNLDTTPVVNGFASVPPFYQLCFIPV

inhibition, inactive:
CCOC(=O)c1c(NC(=S)NC(=O)c2ccco2)sc2c1CCCC2 0.4%
COc1cccc2c(=O)n(CC(=O)N3CCCCCC3)ccc12 -29.3%
Cc1cc(C(=O)CC#N)c(C)n1CC(F)(F)F 19.4%
COc1cc(C(=S)N2CCOCC2)cc(OC)c1OC(=O)c1cc([N+](=O)[O-])c(C)c([N+](=O)[O-])c1 5.7%
CCCc1nc(-c2ccccc2O)n(-c2ccccc2)n1 -16.7%
CCn1c2ccccc2c2cc(NC(=S)N3CCOCC3)ccc21 -46.3%
CCS(=O)(=O)N1CCCC(C(=O)NCc2ccc(C)cc2)C1 (stereo not drawn) 6.9%
Cc1noc(/C=C/N(C)C)c1S(=O)(=O)N1CCCC(C(=O)NCc2ccco2)C1 (stereo not drawn) 48.9%
COc1ccc(C)cc1NC(=O)c1[nH]c(C)c(C(C)=O)c1C 34%
O=C1CCCC2=C1C(c1ccccc1)n1c(s/c(=C/c3cccc(F)c3)c1=O)=N2 (stereo not drawn) 49.7%
CCCCNCc1ccc(SC)cc1 4.1%
O=C1C2(c3ccccc3)CN(CCCO)CC1(c1ccccc1)CN(CCCO)C2 7.8%
CC1CN(c2nc(-c3ccccc3)nnc2-c2ccccc2)CC(C)O1 (stereo not drawn) 14.1%
O=C(CN1CCN(C2CCCCC2)CC1)Nc1ccccc1N1CCCCC1 -1.6%
CCOc1ccc(C2C(C(=O)O)c3ccccc3C(=O)N2CCN2CCOCC2)cc1 (stereo not drawn) -15.8%
Cc1cccc2cc(C#N)c(N3CCCC3)nc12 -2.2%
CN(CCCC(=O)Nc1nccs1)S(=O)(=O)c1ccc(Cl)cc1 38.4%
Cc1cccc(N(CC(O)CN(C)C)S(=O)(=O)c2ccccc2)c1 (stereo not drawn) 7.4%
COc1ccc(CN2CC(C(=O)NCCN3CCN(c4ccccc4F)CC3)CC2=O)cc1 (stereo not drawn) -10.3%
COc1ccc(N2CCN(C(=O)CNC(=O)c3ccc(C(C)(C)C)cc3)CC2)cc1 22.1%
NC(=O)C1CC=CCC1C(=O)OCC(Cl)=C(Cl)Cl (stereo not drawn) 2.9%
Fc1ccc(OCc2nn3c(Cn4nnc5ccccc54)nnc3s2)cc1 23.6%
Cc1ccc2cccc(O)c2[n+]1[O-] 11.3%
COc1ccc(NC(=O)C2CCCN(S(=O)(=O)c3cccc4cccnc34)C2)cc1 (stereo not drawn) -49.2%
Cc1cccc(N(CC(=O)N=Nc2c(O)[nH]c3ccccc23)S(C)(=O)=O)c1C 44.2%
Cc1cccc(-n2ncc3c(N4CCc5ccccc54)ncnc32)c1 -9.6%
O=C(C1CCN(S(=O)(=O)c2cnc[nH]2)CC1)N1CCN(Cc2ccc3c(c2)OCO3)CC1 9.3%
CCC(=O)NC(Nc1cc(C)ccn1)(C(F)(F)F)C(F)(F)F 23.8%
CNC(=S)NNC(=O)c1sccc1OCc1ccccc1 12.2%
O=C1CC(NNc2ccccc2)C(=O)N1c1cccc(Cl)c1 (stereo not drawn) 0.1%
Cc1ccc2[nH]c3c(c2c1)CN(C(=O)CN1CCN(c2ccccc2)CC1)CC3 30.7%
COc1cccc2cc(C(=O)N(C)C)c(=O)oc12 -103%
COc1ccc(C2=NOC3(CC(=O)N(c4ccc(Cl)cc4)C3=O)C2)c(OC)c1 (stereo not drawn) 23%
FC(F)(F)c1cccc(NC(=S)Nc2cccc(Cl)c2)c1 -83%
COc1ccc(CN2CCn3ncc(C(=O)Nc4ccc(Cl)cc4Cl)c3C2=O)cc1 14.3%
COc1ccc(N2C(=O)C3CCCN3C2c2cccs2)cc1 (stereo not drawn) 31.3%
Fc1c(F)c(C(F)(F)F)c(F)c(F)c1N1CCN(c2ccc3nnc(C(F)(F)F)n3n2)CC1 5.9%
Cc1ccc(S(=O)(=O)Nc2nc(C)cc(-n3nc(C)cc3C)n2)cc1 29.1%
COc1ccccc1NC(=O)CC(NCCN(C)C)C(=O)O (stereo not drawn) -1.4%
CCC1SC2=NCCN2C1(O)c1ccc(Cl)cc1 (stereo not drawn) 30.8%
O=C(c1c(Cl)nc2sccn12)N1CCCc2ccccc21 28.1%
Fc1ccc(-c2ccc(-c3nn4c(-c5ccco5)nnc4s3)o2)cc1 7.3%
CCNC(=S)N1CCN(C(=O)c2ccco2)CC1 1.2%
Cc1cc(C)c(C#N)c(SCc2ccccc2C(=O)O)n1 9.5%
CCCCSc1nnc(-c2ccc(C)cc2)o1 31.3%
Cc1nc(CNS(=O)(=O)c2cccnc2)cs1 8.8%
O=C1CCCC(O)=C1C=NCCc1ccccc1 6.6%
O=C(NCCSc1ccccc1)c1ccco1 -18.4%
COc1ccc(S(=O)(=O)N2CCC(C(=O)N3CCc4ccccc4C3)CC2)cc1OC 46.2%
O=C(Nc1ccc2c(c1)OCCO2)c1cnccn1 4.9%
Cc1ccc(Cn2c(C)nc3c(c2=O)c2nc4ccccc4nc2n3Cc2ccco2)cc1 47.7%
O=C(O)c1ccc(NS(=O)(=O)c2cccc3nsnc23)cc1 -5.5%
CCOC(=O)C1=C(C)N=c2s/c(=C\C(=O)OC)c(=O)n2C1c1ccc(OC)cc1 (stereo not drawn) 6.6%
CCOC(=O)c1cc(NC(=O)c2ccc(Cl)cc2)c(=O)oc1-c1ccccc1 -22.2%
NC(=NC(=O)c1ccccc1)N1CCOCC1 4.1%
CC(C)(C)n1nnc(CCc2nnn(C(C)(C)C)n2)n1 3.2%
C/C(=N/NC(=O)c1cc(Cl)ccc1O)C12CC3CC(CC(C3)C1)C2 24.2%
Cc1c(NC(=O)CSc2cccc3cccnc23)c(=O)n(-c2ccccc2)n1C -25.5%
CCCOc1cc(C)c(S(=O)(=O)n2nnc3ccccc32)cc1C -0.2%
CN1CCCc2cc(C#N)c(=O)[nH]c21 45.5%
CN1CCC2(CC1)NC(=O)NC2=O -9.5%
CSc1nc2nc3c(c(=O)n2[nH]1)CCC3 -13.2%
Cc1cc(OC(=O)c2c(Cl)cccc2Cl)nc(C)n1 2.9%
COc1ccccc1NC(=O)C1=C(C)NC2=C(C(=O)CCC2)C1c1ccc(C)o1 (stereo not drawn) 10.7%
COc1ccc(N2CCN(CCNC(=O)CCN3C(=O)COc4ccccc43)CC2)cc1 -2.8%
CCN1CCCC1CNC(=O)Cn1cnc2ccc(S(=O)(=O)N3CCC(C)CC3)cc2c1=O (stereo not drawn) 7.3%
Cc1nn(Cc2ccccc2)c(Cl)c1C(=O)OC1CCOC1=O (stereo not drawn) 5.7%
COCCNc1nc(-n2nc(C)cc2C)nc2sc3c(c12)CCCC3 16.5%
Cc1cccc(COc2ccccc2/C=N/Nc2ccc([N+](=O)[O-])cc2)c1 43.5%
CN(NC(=O)c1ccccc1)c1nc2ccccc2nc1C(F)(F)F 15.5%
NC(=O)c1ncc(C(F)(F)F)cc1Oc1ccc(F)cc1 7.9%
CN1/C(=C\C(=O)c2oc3ccccc3c2N)C(C)(C)c2ccccc21 47.6%
CC1CCc2c(sc3c2C2=NS(=O)(=O)CCN2C=N3)C1 (stereo not drawn) 6.8%
O=C(OCCO)c1cc(Cl)c(C(=O)OCCO)cc1Cl 48.4%
CCOC(=O)CSc1nnc(-c2ccco2)n1C -20.3%
CCOC(=O)c1csc(NC(=O)c2ccc(S(=O)(=O)N3CCCC3)cc2)n1 -12.7%
c1cncc(-c2nnc3n2C2(CCCCC2)Cc2ccccc2-3)c1 11.2%

inhibition, active:
CCNS(=O)(=O)c1ccc(NC(=O)Nc2cccc(OC)c2)cc1 59.5%
O=C(Nc1ccncc1)c1cc2ccccc2o1 86%
CS(=O)(=O)Nc1cccc(C2=NN(S(=O)(=O)c3ccccc3)C(c3cccs3)C2)c1 (stereo not drawn) 89.1%
Cc1cc(=O)n2nc(N3CCCC(C(=O)NCCC4=CCCCC4)C3)sc2n1 (stereo not drawn) 61.7%
c1ccc(-c2nnc(SCc3nc4ccccc4[nH]3)o2)cc1 50.9%
Cc1ccc(OCC(=O)Nc2ccc(-c3nnc(-c4ccco4)o3)cc2)cc1 66.3%
O=C(Nc1ccn(Cc2ccc(F)cc2)n1)c1ccncc1 92.9%
COc1ccc(-c2noc(CSc3ccc(C)cc3)n2)cc1 52.3%
CCC(c1nnnn1Cc1ccco1)N(CCc1ccccc1)Cc1cc2ccc(OC)cc2[nH]c1=O (stereo not drawn) 91.9%
C=CCN1C(=O)C(O)(CC(=O)c2ccc(Cl)cc2)c2ccccc21 (stereo not drawn) 67.9%
COc1cccc(-n2cc3c(c2-c2ccccc2)c(=O)n(C)c(=O)n3C)c1 64.6%
CCCOC(=O)c1[nH]c2c(c1C)C(=O)CC(c1cc(OC)c(OC)c(OC)c1)C2 (stereo not drawn) 66.2%
CCOc1ccc(C(=O)Nc2ccncc2)cc1 94.8%
Cc1cccc(NC(=O)CSc2nnc(CCCCCNC(=O)OC(C)(C)C)o2)c1C 67.6%
Cc1ccc(S(=O)(=O)C(C#N)c2nc3ccccc3nc2N2CCCC2)cc1C (stereo not drawn) 93.4%
COc1ccccc1OCc1nc2ccccc2s1 51.7%
COC(=O)c1c(-c2cccs2)csc1NC(=O)CSc1ncnc2sc(C)c(C)c12 76.2%
CCOC(=O)CCc1c(C)c(C#N)c2[nH]c3ccccc3n2c1=O 64.1%
CCCCC(=O)Nc1ccc2c(c1)OCCO2 60.5%
Cc1nc(NNC(=O)c2ccccc2)cc(-c2ccccc2)n1 62.7%
COc1ccc(-n2c(C)cc(C(=O)CSc3nnc(-c4cccs4)o3)c2C)cc1 90.8%
